Measured values taken from PubChem BioAssay AID624305 (National Center for Advancing Translational Sciences (NCATS), 2012).
Results filed as inconclusive are left out. The source made the active and inactive calls. Calls come from the whole dose curve; as a rule, active = well fitted activation curve with a large enough effect; inconclusive = small, poorly fitted or top-dose-only effect; inactive = no such curve, though single readings can be large or run the other way.

Experiment: qHTS assay for re-activators of p53 using a Luc reporter: Hit Validation; note: nearly all actives have a fitted effect of over 75% in size; for activation: 0% is about no effect
Details: p53-responsive luciferase reporter cells, luminescence, H1299 line expressing heat-sensitive Ala138Val p53; series mostly up to 46.1 µM; activation: at the top concentration
How it was run: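 H1299 (p53-null) cells stably carrying p53-A138V and a BP100-luciferase reporter, 1000 cells/well, treated 24 h at 37 deg C. Compounds at several concentrations, 1:5 dilution; nocodazole control; luminescence read after 10 min with detection reagent.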
Potency is the fitted concentration of half-maximal effect.

SMILES	activation	Potency
COc1ccc(C(=O)C(CN2CCCC2)c2ccccc2)cc1 (stereo not drawn)	-30.7% (inactive)	–
COc1cccc(/C=C2\Oc3ccc(O)cc3C2=O)c1O	-18.8% (inactive)	–
O=[N+]([O-])c1cc(C(F)(F)F)ccc1NCCc1c[nH]c2ccccc12	5.73% (inactive)	–
CCc1ccc2c(CN(CC)Cc3nc4ccccc4c(=O)[nH]3)cc(=O)oc2c1	-11.9% [at 9.22 µM] (inactive)	–
CN(C)c1ccc(N=Cc2nc(-c3ccccc3)oc2OC(=O)c2cccc(Cl)c2)cc1	–	2060 nM (active)
Cc1ccc(C)c(C(=O)COC(=O)c2n[nH]c3ccccc23)c1	–	18400 nM (active)
O=C(Cc1ccccc1)NCc1ccc(F)cc1	34.4% (inactive)	–
CCc1cc(C(=O)c2ccc(C)cc2)c(NC(=O)CCl)s1	11.5% (inactive)	–
O=C(Nc1ccc(Cl)cc1C(F)(F)F)c1ccccc1	33.9% (inactive)	–
CCN(CC(=O)NCc1cccs1)c1ccc(S(=O)(=O)N2CCOCC2)cn1	-24.5% (inactive)	–
Cc1cccc(Nc2nc(N3CCOCC3)nc(N3CCOCC3)n2)c1	35.9% (inactive)	–
Nc1ccc(-c2cnc(-c3ccc(N)cc3)nc2)cc1	–	291 nM (active)
Clc1ccc(-c2cn3c(n2)-c2ccccc2C3)cc1Cl	–	10300 nM (active)
CC(=O)c1cccc(NS(=O)(=O)N(C)C)c1	-1.04% (inactive)	–
Cc1nn(-c2ccccc2)c(N2CCCC2)c1/C=N/NC(=O)c1cc(-c2ccccc2)nc2ccccc12	-9.9% (inactive)	–
CN(C)c1ccc(CNC2CC(C)(C)NC(C)(C)C2)cc1	25% (inactive)	–
Cc1cc(C)nc(CC(N)=O)n1	-13% (inactive)	–
O=C(CSc1nc2ccccc2c(=O)[nH]1)c1ccc(O)c(O)c1	21.4% (inactive)	–
COc1ccc2oc(C(=O)OCC(=O)NCCN3C(=O)CSC3=O)c(C)c2c1	-18.8% (inactive)	–

SMILES	activation	Potency
COc1ccc(/C=N/Nc2nncc3ccccc23)cc1	–	73.1 nM (active)
CC(C)C(=O)NC(c1cccs1)c1cc([N+](=O)[O-])c2cccnc2c1O (stereo not drawn)	-2.08% (inactive)	–
Cc1cccc(-n2c(O)c(C=Nc3ccccc3N)c(=O)[nH]c2=O)c1	39.1% (inactive)	–
C=CCn1c(C)cc(C(=O)CSc2nc3ccccc3o2)c1C	–	731 nM (active)
Cc1cs/c(=N\N=C\c2ccc(O)cc2)n1Cc1ccco1	23.4% (inactive)	–
COc1ccccc1NC(CC(=O)c1ccccc1)C(=O)OCC(=O)c1ccc(F)cc1 (stereo not drawn)	–	231 nM (active)
O=C(c1cccc(S(=O)(=O)NCc2ccc3c(c2)OCO3)c1)N1CCCC1	-4.69% (inactive)	–
Cc1c(/C(O)=C2/C(=O)C(=O)N(CCN3CCOCC3)C2c2cccs2)cnn1-c1ccccc1 (stereo not drawn)	–	8200 nM (active)
CCOc1ccc(NC(=O)c2cnsn2)cc1	–	2310 nM (active)
O=C1NC(c2ccc(Br)cc2)=N/C1=C/c1ccco1	–	580 nM (active)
COc1cc(CN2CCCCC2C(=O)Nc2ccc(Oc3ccccc3)nc2)ccc1O (stereo not drawn)	8.85% (inactive)	–
Cc1cc(C(=O)COC(=O)c2ccc(O)cc2)c(C)n1CC(F)(F)F	–	20600 nM (active)
O=C(CC1SC(N2CCCC2)=NC1=O)Nc1ccc(C(=O)Nc2ncccc2O)cc1 (stereo not drawn)	–	16400 nM (active)
Cc1ccc(Nc2nc(N)nc(CSc3nccn3C)n2)cc1	–	2310 nM (active)
COc1ccc(-c2nnc(-c3ccc(Br)o3)o2)cc1OC	22.4% (inactive)	–
Cc1nc(SCC(=O)Nc2nccs2)c(C#N)c(C)c1C	–	651 nM (active)
O=C(c1cnn(-c2ccccc2)c1)c1ccccc1O	–	1460 nM (active)
O=C(Nc1cccnc1)c1ccc([N+](=O)[O-])s1	17.2% (inactive)	–
Clc1ccc(-c2cn3cc(Br)ccc3n2)cc1Cl	–	206 nM (active)
